# An excerpt weighted towards active compounds, which were near 0.44% of everything screened.
# YopH inh: YopH tyrosine phosphatase inhibitors, primary screen, biochemical, fluorescence Ex485/Em525 | YopH tyrosine phosphatase [Yersinia enterocolitica] | inhibition, % (concentration not given with the values) | actives 0.16% (n = 140,000) | AID 898, 2007; in the data active = inhibition above about 50%
# RmlCD inh mix: RmlC and RmlD coupled enzyme inhibitors, primary screen, biochemical, 384-well, compound mixtures, retest. RmlC/RmlD coupled enzyme inhibition, 384-well mixture HTS. inhibition, % at 5.5 µM. actives 0.39% (n = 110,000); in the data active = inhibition above about 30%, passing the limit was not always enough
# RmlCD fluor art: counter-screen for RmlC/RmlD inhibitors: fluorescence artifact, dose response, artefact control, biochemical. actives 96% (n = 360). calls only. RmlC/RmlD assay fluorescence artifact counter-screen. shares compounds with RmlCD inh mix. AID 1696, 2009; call rule not given here;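 note: compound alone with no enzyme and no substrates present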
# Numbers stand for hits; . = inactive; / = no result given; + = active, no number.
SMILES,YopH inh,RmlCD inh mix,others
C=CCn1c(=N)c(C(=O)NCCCOC)cc2c(=O)n3ccccc3nc21,.,66,RmlCD fluor art=+
CCOCC(=O)Nc1c(C(=O)Nc2ccccc2OC)oc2ccccc12,.,.,
C=C1CCN([C@H](C(=O)NCc2ccccc2)C(C)C)S(=O)(=O)c2ccccc21,/,.,
Cc1cccn2c(=O)c3cc(C(=O)NCc4cccnc4)c(=N)n(C(C)C)c3nc12,.,33,RmlCD fluor art=+
CCc1cc2c(=O)c(Oc3ccccc3F)c(C)oc2c(CN(C)C)c1O,.,72.5,RmlCD fluor art=+
C=C(C)C1Cc2cc3ccc(=O)oc3cc2O1 (stereo unspecified),.,/,
COC(=O)c1cc(=O)nc2sc(-c3cccs3)nn12,.,39.4,RmlCD fluor art=+
Cc1cc(=O)n2c(ccc3ccccc32)c1C#N,.,.,
C=CCNC(=O)c1ccccc1NC(=O)c1ccc(Cl)c(S(=O)(=O)Nc2ccccc2)c1,.,.,
OCC[C@H]1C[C@H](O)[C@@H](O)[C@@]2(CCCO2)O1,/,.,
CC(C)OCCCn1c(=NC(=O)c2ccncc2)c(C#N)cc2c(=O)n3ccccc3nc21,.,115,RmlCD fluor art=+
CC(C)(O[C@@H]1O[C@H](CO)[C@@H](O)[C@H](O)[C@H]1O)[C@H]1Cc2cc3ccc(=O)oc3cc2O1,.,56,RmlCD fluor art=+
O=C(Nc1nc2nccc(-c3ccccc3)n2n1)C(Cl)(Cl)Cl,.,/,
CN1CCC2(CC1)N=C(c1ccc(F)cc1)C(=S)N2C(=O)c1ccc(C(C)(C)C)cc1,.,/,
Clc1ccccc1-c1ccc(CN2CCN(c3ccccc3)CC2)o1,.,/,
O=C(Nc1ccccc1N1CCOCC1)c1cc(-c2ccco2)nc2ccccc12,.,/,
Fc1ccc(/C=N/Nc2ccccn2)cc1,.,/,
O=C1CC(N(O)c2ccccc2)C(=O)N1Cc1ccccc1 (stereo unspecified),57,.,
O=C(c1cc2c(ccc3ccccc32)oc1=O)N1CCCC1,.,.,
COc1ccc(-c2cn3cccnc3n2)cc1NC(=O)c1cccs1,.,/,
O=C(c1ccco1)N1CCN(C(=O)c2cc3c(s2)-c2ccccc2OC3)CC1,.,46,RmlCD fluor art=+
COc1ccc(C2/C=C\CN(C(=O)c3ccccc3)[C@H](Cc3ccccc3)C(=O)N2Cc2ccc(F)cc2)cc1 (stereo partly specified),/,.,
CC(=O)OCCCNc1cc(SCc2ccco2)c2nonc2c1[N+](=O)[O-],69,/,
COc1cccc(/C=C/c2nc3c(cnn3-c3ccccc3)c(=O)[nH]2)c1,/,/,RmlCD fluor art=+
COc1ccc2cc(C(=O)NCc3ccco3)c(=O)oc2c1,.,.,
SMILES,YopH inh,RmlCD inh mix,others
CC(C)CC(COCc1ccc(Cl)cc1)N1CCN(C(=O)c2ccc(Cl)cc2Cl)CCC1=O (stereo unspecified),.,.,
COc1cc2c(cc1OC)-c1cc(OCc3cccnc3)nc(=O)n1CC2,.,115.4,RmlCD fluor art=+
COC(=O)c1ccc(Oc2c(C)oc3c(CN4CCN(C)CC4)c(O)ccc3c2=O)cc1,.,40,RmlCD fluor art=+
CN(C(=O)c1ccccn1)c1nnc(-c2ccncc2)s1,.,/,
COCCn1c(-c2ccc(-c3ccccc3Cl)o2)nc2c1c(=O)[nH]c(=O)n2CC(C)C,.,144,RmlCD fluor art=+
CCCCOCCCn1c(-c2ccco2)nc2nc3ccccc3nc21,.,41,RmlCD fluor art=+
CCOC(=O)N1CCN(C(=O)COc2cc(=O)n(CC)c3ccccc23)CC1,.,.,
Cc1cccn2c(=O)c3cc(C(=O)NCc4ccco4)c(=N)n(C(C)C)c3nc12,.,.,
CCC/C=N/NC(=O)c1[nH]c2c([N+](=O)[O-])cccc2c1C,.,/,
COCCCn1c(=N)c(C(=O)NC2CCCCC2)cc2c(=O)n3ccccc3nc21,.,49,RmlCD fluor art=+
CCn1cc(C2C(C(=O)Nc3cc(C)ccn3)=C(C)NC3=C2C(=O)CC(C)(C)C3)c(C)n1 (stereo unspecified),.,/,
Nc1ccc(-c2nc3ccccc3[nH]2)cc1,.,.,
O=C(CCN1C(=O)C2C3CCC(C3)C2C1=O)OCC(=O)c1cccc([N+](=O)[O-])c1 (stereo unspecified),.,/,
CCC(C)C(NS(=O)(=O)c1ccc(C)cc1)C(=O)Oc1ccc2c3c(c(=O)oc2c1)CCC3 (stereo unspecified),.,.,
COc1cc(C2C(C#N)=C(C)NC(C)=C2C#N)cc(OC)c1OC,.,/,
CC[C@H](C)[C@@H](NC(=O)O[C@@H]1C(=O)c2cc(Br)ccc2O[C@H]1c1ccc2c(c1)OCO2)C(=O)OC,.,.,
CC(/C=C1\N=C(SCc2ccccc2)SC1=O)=C\c1ccccc1,.,/,
c1c2c(cc3sc(N4CCCCC4)nc13)OCO2,.,/,
CCOC(=O)CC(=O)CSc1nc(CC)c(C)cc1C#N,/,/,RmlCD fluor art=+
Cc1noc(C)c1-c1ccc2nc[nH]c(=O)c2c1,/,.,
O=C(Nc1ccc(Cl)c(Cl)c1)Nc1cc(S(=O)(=O)N2CCOCC2)ccc1N1CCCC1,.,/,
COc1c(O)cccc1[C@@H](O)C1CCN(CCc2ccc(F)cc2)CC1,/,.,
CC[C@@]1(O)C(=O)OCc2c1cc1n(c2=O)Cc2cc3c(N)cccc3nc2-1,/,.,
O=C(NNC(=O)c1cc(-c2ccco2)nc2ccccc12)c1ccccc1,/,/,RmlCD fluor art=+
c1ccc(-c2csc3ncnc(NCCCN4CCOCC4)c23)cc1,51,.,
SMILES,YopH inh,RmlCD inh mix,others
COc1ccc(OCCC(=O)OCC(=O)NCc2ccccc2)cc1,.,/,
COC(=O)[C@@H]1C[C@@H]2CC[C@@H](O)C[C@@H]2N1Cc1ccccc1OS(=O)(=O)c1ccc(C)cc1,/,.,
COc1ccc(C(=O)/C=C/c2ccc(OC)c(Cn3nnc4ccccc43)c2)cc1,.,/,
COc1ccc(-c2nnc(NC(=O)C3CCCO3)s2)cc1 (stereo unspecified),.,.,
C/C(=N\NC(=O)c1ccc(=O)[nH]n1)c1cccnc1,.,/,
NNc1nnc(-c2ccccc2)c(-c2ccccc2)n1,.,.,
C=C1CCN([C@@H](Cc2ccccc2)C(=O)NCCC(C)C)S(=O)(=O)c2ccccc21,/,.,
CCOC(=O)c1nn(-c2ccc(Cl)cc2)c2nc(CC)c(C#N)c(=O)n12,.,85,RmlCD fluor art=+
CCCCn1c(=O)[nH]c(=O)c2c1nc(-c1ccc(C#N)cc1)n2C1CCCC1,.,/,
N#Cc1ccc(C(=O)Nc2cc(S(=O)(=O)N3CCCC3)ccc2OCC(F)(F)F)cc1,.,/,
O=c1c2cc(Cl)ccc2[nH]c(=S)n1Cc1cccs1,.,/,
CCOC(=O)c1nn(-c2ccc(Cl)cc2)c2nc(-c3ccc(C)cc3)c(C#N)c(=O)n12,.,.,
Cc1ccc(S(=O)(=O)NC(C(=O)Oc2ccc3ccc(=O)oc3c2)c2ccccc2)cc1 (stereo unspecified),.,/,
CC(C)CC(C(=O)Oc1ccc2c3c(c(=O)oc2c1)CCC3)N1C(=O)c2ccccc2C1=O (stereo unspecified),.,/,RmlCD fluor art=+
COc1cc(/C=C2/C(=N)N3C=CSC3=NC2=O)ccc1OCCCOc1ccccc1C,.,.,
CC(=O)NC1(C(F)(F)F)N=C(c2ccccc2)NC1=O (stereo unspecified),.,/,
Nc1cc(-c2nc3ncccc3o2)ccc1Cl,.,.,
CC[C@@]1(O)C(=O)OCc2c1cc1n(c2=O)Cc2cc3c(CN(C)C)c(O)ccc3nc2-1,/,38,RmlCD fluor art=+
Cc1cccc(C(=O)N(C)c2nnc(-c3ccncc3)s2)c1,.,.,
Cc1cccn2c(=O)c3cc(C#N)c(=N)n(CC4CCCO4)c3nc12 (stereo unspecified),.,/,
COC(=O)c1cc2c(=O)n3ccccc3nc2n(Cc2cccnc2)c1=N,.,.,
COc1ccc(Cc2nccc3cc(OC)c(OC)cc23)cc1OC,67,.,
COC(=O)c1c(N)n(CCCN2CCOCC2)c2nc3ccccc3nc12,.,.,
CN(C(=O)c1ccno1)c1nnc(-c2ccccn2)s1,.,+,RmlCD fluor art=+
COc1ccc(OC)c2[nH]c(C(=O)O)cc12,.,.,
